In PubChem BioAssay AID1159580 (chemical genetic matrix, 2015):
Values joined by “and” are separate entries in the source; they are usually repeats but may differ in a detail not shown here. Identical values can stand only once. The campaign covered roughly 5,500 compounds. About 2,000 (36%) were called active. Inconclusive results (about 18%) are left out. Rule as the data show it: active = normalized growth mostly below about 0.91 (no sharp cut-off); inconclusive = no clear call, values can overlap the other calls; inactive = mostly above about 0.92. This is one part of the list.

Assay: chemical genetic growth profiling, strain panel (AID 1159580);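 also: tested at 20 µM; growth read once vehicle control cultures reached saturation at 30 °C; 1 = growth at the plate median or of vehicle wells; lower values mean less growth of the strain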
Details: growth OD

Measured: normalized growth

NNc1nncc2ccccc12
inactive: S. cerevisiae deletion strains, locus YJR066W, strain TOR1, stronger effect = lower value 0.919 | S. cerevisiae deletion strains, locus YJR075W, strain HOC1, stronger effect = lower value 0.996 | S. cerevisiae deletion strains, locus YKL009W, strain mrt4, stronger effect = lower value 0.96 | S. cerevisiae deletion strains, locus YKL068W, stronger effect = lower value 0.997 | S. cerevisiae deletion strains, locus YKL085W, strain MDH1 (second series), stronger effect = lower value 0.989 | S. cerevisiae deletion strains, locus YKL085W, strain MDH1, stronger effect = lower value 0.989 | S. cerevisiae deletion strains, locus YKL160W, strain elf1, stronger effect = lower value 0.995 | S. cerevisiae deletion strains, locus YKL190W, strain CNB1, stronger effect = lower value 1 | S. cerevisiae deletion strains, locus YKR001C, strain vps1, stronger effect = lower value 1 | S. cerevisiae deletion strains, locus YKR026C, strain gcn3, stronger effect = lower value 0.998 | S. cerevisiae deletion strains, locus YKR091W, strain srl3, stronger effect = lower value 0.997 | S. cerevisiae deletion strains, locus YLL001W, strain dnm1, stronger effect = lower value 0.979 | S. cerevisiae deletion strains, locus YLL026W, stronger effect = lower value 1 | S. cerevisiae deletion strains, locus YLL041C, strain sdh2, stronger effect = lower value 0.994 | S. cerevisiae deletion strains, locus YLR027C, strain aat2, stronger effect = lower value 1 | S. cerevisiae deletion strains, locus YLR039C, strain RIC1, stronger effect = lower value 0.989 | S. cerevisiae deletion strains, locus YLR058C, strain SHM2, stronger effect = lower value 1.01 | S. cerevisiae deletion strains, locus YLR102C, strain apc9, stronger effect = lower value 0.991 | S. cerevisiae deletion strains, locus YLR113W, strain HOG1, stronger effect = lower value 1.06 | S. cerevisiae deletion strains, locus YLR221C, strain rsa3, stronger effect = lower value 0.969 | S. cerevisiae deletion strains, locus YLR258W, strain gsy2, stronger effect = lower value 0.991 | S. cerevisiae deletion strains, locus YLR262C, strain YPT6 (second series), stronger effect = lower value 1 | S. cerevisiae deletion strains, locus YLR262C, strain YPT6, stronger effect = lower value 1.07 | S. cerevisiae deletion strains, locus YLR268W, strain sec22, stronger effect = lower value 0.954 | S. cerevisiae deletion strains, locus YLR320W, strain mms22, stronger effect = lower value 0.991 | S. cerevisiae deletion strains, locus YLR330W, strain CHS5, stronger effect = lower value 1.01 | S. cerevisiae deletion strains, locus YLR342W, strain FKS1 (second series), stronger effect = lower value 0.934 | S. cerevisiae deletion strains, locus YLR342W, strain FKS1, stronger effect = lower value 1.01 | S. cerevisiae deletion strains, locus YLR357W, strain rsc2, stronger effect = lower value 0.981 | S. cerevisiae deletion strains, locus YLR370C, strain arc18, stronger effect = lower value 0.977 | S. cerevisiae deletion strains, locus YLR371W, strain rom2, stronger effect = lower value 0.989 | S. cerevisiae deletion strains, locus YLR384C, strain iki3, stronger effect = lower value 0.985 | S. cerevisiae deletion strains, locus YLR418C, strain cdc73, stronger effect = lower value 0.96 | S. cerevisiae deletion strains, locus YML016C, strain PPZ1, stronger effect = lower value 0.995 | S. cerevisiae deletion strains, locus YML032C, strain rad52, stronger effect = lower value 0.985 | S. cerevisiae deletion strains, locus YML120C, strain ndi1, stronger effect = lower value 0.981 | S. cerevisiae deletion strains, locus YML124C, strain tub3, stronger effect = lower value 0.996 | S. cerevisiae deletion strains, locus YMR058W, strain fet3, stronger effect = lower value 0.996 | S. cerevisiae deletion strains, locus YMR078C, strain ctf18, stronger effect = lower value 0.993 | S. cerevisiae deletion strains, locus YMR125W, strain sto1, stronger effect = lower value 1.01 | S. cerevisiae deletion strains, locus YMR129W, stronger effect = lower value 0.996 | S. cerevisiae deletion strains, locus YMR205C, strain PFK2, stronger effect = lower value 0.998 | S. cerevisiae deletion strains, locus YMR223W, strain ubp8, stronger effect = lower value 0.975 | S. cerevisiae deletion strains, locus YMR231W, strain pep5, stronger effect = lower value 0.995 | S. cerevisiae deletion strains, locus YMR263W, strain SAP30, stronger effect = lower value 1 | S. cerevisiae deletion strains, locus YMR307W, strain GAS1, stronger effect = lower value 1.02 and 0.998 | S. cerevisiae deletion strains, locus YNL067W, strain RPL9B, stronger effect = lower value 1.01 | S. cerevisiae deletion strains, locus YNL071W, strain lat1, stronger effect = lower value 1.01 | S. cerevisiae deletion strains, locus YNL153C, strain GIM3, stronger effect = lower value 0.986 and 0.997 | S. cerevisiae deletion strains, locus YNL175C, strain NOP13, stronger effect = lower value 1.01 | S. cerevisiae deletion strains, locus YNL183C, strain NPR1, stronger effect = lower value 0.945 | S. cerevisiae deletion strains, locus YNL197C, strain WHI3, stronger effect = lower value 1.01 | S. cerevisiae deletion strains, locus YNL209W, strain ssb2, stronger effect = lower value 0.99 | S. cerevisiae deletion strains, locus YNL224C, strain SQS1, stronger effect = lower value 1.03 | S. cerevisiae deletion strains, locus YNL233W, strain BNI4, stronger effect = lower value 0.997 | S. cerevisiae deletion strains, locus YNL248C, strain rpa49, stronger effect = lower value 1.03 | S. cerevisiae deletion strains, locus YNL250W, strain rad50, stronger effect = lower value 0.988 | S. cerevisiae deletion strains, locus YNL271C, strain bni1, stronger effect = lower value 0.993 | S. cerevisiae deletion strains, locus YNL298W, strain CLA4, stronger effect = lower value 0.986 | S. cerevisiae deletion strains, locus YNL307C, strain MCK1, stronger effect = lower value 0.991 | S. cerevisiae deletion strains, locus YNL322C, strain KRE1 (second series), stronger effect = lower value 0.98 | S. cerevisiae deletion strains, locus YNR049C, strain mso1, stronger effect = lower value 0.999 | S. cerevisiae deletion strains, locus YNR052C, strain pop2, stronger effect = lower value 0.985 | S. cerevisiae deletion strains, locus YOL012C, strain htz1 1.31 | S. cerevisiae deletion strains, locus YOL147C, strain pex11, stronger effect = lower value 1 | S. cerevisiae deletion strains, locus YOR001W, strain rrp6, stronger effect = lower value 0.995 | S. cerevisiae deletion strains, locus YOR061W, strain CKA2, stronger effect = lower value 1.01 | S. cerevisiae deletion strains, locus YOR069W, strain VPS5, stronger effect = lower value 1 | S. cerevisiae deletion strains, locus YOR070C, strain gyp1, stronger effect = lower value 0.998 | S. cerevisiae deletion strains, locus YOR080W, strain dia2, stronger effect = lower value 0.997 | S. cerevisiae deletion strains, locus YOR083W, strain WHI5 (second series), stronger effect = lower value 1.03 | S. cerevisiae deletion strains, locus YOR083W, strain WHI5, stronger effect = lower value 1.01 | S. cerevisiae deletion strains, locus YOR106W, strain vam3, stronger effect = lower value 1 | S. cerevisiae deletion strains, locus YOR136W, strain idh2, stronger effect = lower value 0.988 | S. cerevisiae deletion strains, locus YOR144C, strain elg1, stronger effect = lower value 1 | S. cerevisiae deletion strains, locus YOR184W, strain ser1, stronger effect = lower value 0.958 | S. cerevisiae deletion strains, locus YOR231W, strain MKK1, stronger effect = lower value 1.02 | S. cerevisiae deletion strains, locus YOR265W, strain rbl2, stronger effect = lower value 0.989 | S. cerevisiae deletion strains, locus YOR270C, strain vph1, stronger effect = lower value 0.996 | S. cerevisiae deletion strains, locus YOR290C, strain snf2, stronger effect = lower value 0.942 | S. cerevisiae deletion strains, locus YOR316C, strain cot1, stronger effect = lower value 1 | S. cerevisiae deletion strains, locus YPL051W, strain arl3, stronger effect = lower value 1 | S. cerevisiae deletion strains, locus YPL055C, strain LGE1, stronger effect = lower value 1 | S. cerevisiae deletion strains, locus YPL078C, strain atp4, stronger effect = lower value 0.991 | S. cerevisiae deletion strains, locus YPL106C, strain sse1, stronger effect = lower value 0.941 | S. cerevisiae deletion strains, locus YPL240C, strain hsp82, stronger effect = lower value 0.987 | S. cerevisiae deletion strains, locus YPL241C, strain CIN2, stronger effect = lower value 0.998 | S. cerevisiae deletion strains, locus YPL256C, strain CLN2, stronger effect = lower value 1.04 | S. cerevisiae deletion strains, locus YPR119W, strain clb2, stronger effect = lower value 1 | S. cerevisiae deletion strains, locus YPR141C, strain kar3, stronger effect = lower value 1.01 | S. cerevisiae deletion strains, locus YPR163C, strain tif3, stronger effect = lower value 1.01 | S. cerevisiae deletion strains, locus YPR167C, strain met16, stronger effect = lower value 0.995 | S. cerevisiae deletion strains, strain wtn01, stronger effect = lower value 0.965 | S. cerevisiae strains, strain wild type, stronger effect = lower value 1.01
